In the supplement of paper PMC10849652:
Of roughly 8,800 targets only a part is listed; those with a hit were picked by preference. About 0.5% of all pairs of compound and target were hits.

Columns and labels:
Assay in all cases: log2 fold change, soluble protein after heating vs DMSO (PISA); higher = thermal stabilisation; K562 lysate, 10 uM; active = over 0.2 and 3.5 SD of the protein, either way, in both replicates (recomputed)
[1] = compound: CCCS(=O)(=O)Nc1ccc(F)c(C(=O)c2c[nH]c3ncc(-c4ccc(Cl)cc4)cc23)c1F [vemurafenib]
How it was run: (§1)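 A 30 min treatment with 10 μM compound was applied to crude K562 extract at 1 mg/mL protein in PBS pH 7.4 with 1 mM MgCl2. Heating for 3 min spanned 48°C-58°C, after which aliquots were pooled, adjusted to 0.5% NP-40 at 4°C and spun at 21,000xg for 90 min. TMTpro 16plex LC-MS/MS of the supernatant, with channel sums equalised, gave values recorded as log-two fold change in thermal stability against solvent controls, from duplicates.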

[2] = compound: CCCS(=O)(=O)Nc1ccc(F)c(C(=O)c2c[nH]c3ncc(Cl)cc23)c1F
How it was run: as §1

[3] = compound: CCN(CCCOc1ccc2c(Nc3cc(CC(=O)Nc4cccc(F)c4)[nH]n3)ncnc2c1)CCOP(=O)(O)O [barasertib]
How it was run: as §1

[4] = compound: CC[C@@H]1C(=O)N(C)c2cnc(Nc3ccc(C(=O)NC4CCN(C)CC4)cc3OC)nc2N1C1CCCC1
How it was run: as §1

[5] = compound: CC[C@@H]1C(=O)N(C)c2cnc(Nc3ccc(C(=O)N[C@H]4CC[C@H](N5CCN(CC6CC6)CC5)CC4)cc3OC)nc2N1C(C)C [volasertib]
How it was run: as §1

[6] = compound: CCn1c(C(=O)N(C2CC2)C2CC2)cc2c3c(ncn3C)c(Nc3cc(C)n(C)n3)nc21
How it was run: as §1

[7] = compound: CCn1cc(-c2ccnc3[nH]c(-c4cccc(CN(C)C)c4)cc23)c(-c2ccc(NC(=O)N(C)C)cc2)n1
How it was run: as §1

[8] = compound: CN1CCC(CNc2ccc3ncc(-c4cccc(OC(F)(F)F)c4)n3n2)CC1
How it was run: as §1

[9] = compound: CN1CCN(CCOc2cc(OC3CCOCC3)c3c(Nc4c(Cl)ccc5c4OCO5)ncnc3c2)CC1 [saracatinib]
How it was run: as §1

[10] = compound: CN1CCN(c2nc(C3=C(c4c[nH]c5ccccc45)C(=O)NC3=O)c3ccccc3n2)CC1 [sotrastaurin]
How it was run: as §1

[11] = compound: CN1CC[C@H](c2c(O)cc(O)c3c(=O)cc(-c4ccccc4Cl)oc23)[C@H](O)C1 [alvocidib]
How it was run: as §1

[12] = compound: CN1CCc2c(c3ccccc3n2Cc2ccc(C(=O)NO)cc2)C1 [Tubastatin A]
How it was run: as §1

[13] = compound: CNC(=O)C1=CC=CC=C1NC2=NC(=NC=C2Cl)NC3=C(C=C(C=C3)N4CCOCC4)OC
How it was run: as §1

[14] = compound: CNC(=O)c1ccc(Nc2ncc(C(F)(F)F)c(NCc3nccnc3N(C)S(C)(=O)=O)n2)cc1 [defactinib]
How it was run: as §1

[15] = compound: CNc1nc(-c2ccc3c(N)n[nH]c3c2)cc(N2C[C@@H](C(=O)NC3CCCCC3)CC[C@H]2C)n1
How it was run: as §1

[16] = compound: COC(=O)N[C@@H](C)CNc1nccc(-c2cn(C(C)C)nc2-c2cc(Cl)cc(NS(C)(=O)=O)c2F)n1 [encorafenib]
How it was run: as §1

[17] = compound: COC(=O)[C@H](CCSC)NC(=O)C1=C(C=C(C=C1)NC[C@H](CS)N)C2=CC=CC=C2
How it was run: as §1

[18] = compound: COc1cc(Nc2ncc3c(n2)-c2ccc(Cl)cc2C(c2c(F)cccc2OC)=NC3)ccc1C(=O)O [alisertib]
How it was run: as §1

[19] = compound: COc1cc2nc(-c3cc(F)ccc3O)nc(N[C@@H]3CNC[C@H]3C(C)(C)O)c2cc1OC
How it was run: as §1

[20] = compound: COc1cc2ncnc(Nc3ccc(F)c(Cl)c3)c2cc1OCCCN1CCOCC1 [gefitinib]
How it was run: as §1

Measured: log2 fold change

MLH1 (UniProt P40692)
UniProt P40692, sequence (P40692 whole entry, looked up): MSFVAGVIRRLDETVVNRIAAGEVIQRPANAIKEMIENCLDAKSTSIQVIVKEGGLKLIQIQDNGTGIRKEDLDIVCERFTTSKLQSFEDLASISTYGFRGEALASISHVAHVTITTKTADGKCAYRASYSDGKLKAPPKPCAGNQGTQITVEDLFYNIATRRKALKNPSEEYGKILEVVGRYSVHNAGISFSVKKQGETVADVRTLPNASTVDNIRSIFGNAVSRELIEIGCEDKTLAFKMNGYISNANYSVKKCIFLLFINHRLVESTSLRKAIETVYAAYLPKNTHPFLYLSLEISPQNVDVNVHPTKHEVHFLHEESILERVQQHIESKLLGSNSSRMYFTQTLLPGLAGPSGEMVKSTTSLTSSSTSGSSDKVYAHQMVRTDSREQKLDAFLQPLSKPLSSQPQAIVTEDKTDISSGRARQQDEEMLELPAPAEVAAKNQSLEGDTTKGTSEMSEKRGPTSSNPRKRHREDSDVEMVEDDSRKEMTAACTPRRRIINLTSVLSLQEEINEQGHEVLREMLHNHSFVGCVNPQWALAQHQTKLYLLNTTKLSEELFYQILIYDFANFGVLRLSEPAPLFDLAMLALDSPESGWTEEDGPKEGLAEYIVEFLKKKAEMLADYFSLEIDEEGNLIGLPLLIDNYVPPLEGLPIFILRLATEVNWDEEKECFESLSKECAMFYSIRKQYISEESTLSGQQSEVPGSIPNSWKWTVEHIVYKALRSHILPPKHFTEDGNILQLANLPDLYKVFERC
inactive: [1] 0.042 | [2] -0.039 | [3] 0.014 | [4] 0.013 | [5] -0.002 | [6] 0.014 | [7] -0.029 | [8] -0.023 | [9] 0.051 | [10] 0.02 | [11] 0.011 | [12] -0.167 | [13] -0.039 | [14] 0.004 | [15] -0.013 | [16] 0.044 | [17] 0.129 | [18] -0.01 | [19] 0.048 | [20] -0.053

KPNA2 (UniProt P52292)
inactive: [1] 0.001 | [2] 0 | [3] 0.05 | [4] -0.037 | [5] -0.051 | [6] 0.004 | [7] -0.033 | [8] -0.041 | [9] 0.005 | [10] 0.038 | [11] 0.018 | [12] -0.083 | [13] -0.012 | [14] 0.012 | [15] -0.013 | [16] -0.005 | [17] 0.122 | [18] 0.008 | [19] -0.017 | [20] 0.003

MAD2L2 (UniProt Q9UI95)
inactive: [1] -0.028 | [2] 0.246 | [3] 0.013 | [4] -0.065 | [5] 0.044 | [6] 0.089 | [7] -0.036 | [8] -0.051 | [9] 0.079 | [10] -0.006 | [11] -0.026 | [12] 0.051 | [13] 0.033 | [14] 0.06 | [15] 0.064 | [16] -0.069 | [17] 0.022 | [18] 0.04 | [19] 0.135 | [20] -0.006

MAP11 (UniProt Q8WVR3)
UniProt Q8WVR3, sequence (Q8WVR3 whole entry, looked up): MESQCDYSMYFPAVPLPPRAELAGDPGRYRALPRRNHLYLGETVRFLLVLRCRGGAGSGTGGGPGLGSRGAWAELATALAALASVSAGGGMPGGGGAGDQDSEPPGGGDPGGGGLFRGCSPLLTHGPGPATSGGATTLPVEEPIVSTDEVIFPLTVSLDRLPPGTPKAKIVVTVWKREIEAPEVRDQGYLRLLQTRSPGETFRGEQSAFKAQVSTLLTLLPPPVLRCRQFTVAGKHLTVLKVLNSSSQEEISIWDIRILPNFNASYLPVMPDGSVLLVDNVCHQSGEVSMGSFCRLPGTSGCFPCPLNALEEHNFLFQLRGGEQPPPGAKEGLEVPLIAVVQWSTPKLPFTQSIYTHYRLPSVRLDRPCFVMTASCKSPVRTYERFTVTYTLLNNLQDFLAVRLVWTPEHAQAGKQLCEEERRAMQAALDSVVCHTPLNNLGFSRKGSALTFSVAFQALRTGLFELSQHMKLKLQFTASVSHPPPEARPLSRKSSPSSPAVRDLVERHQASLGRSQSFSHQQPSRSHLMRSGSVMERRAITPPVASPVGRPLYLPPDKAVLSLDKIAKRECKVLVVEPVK
inactive: [1] -0.032 | [2] 0.044 | [3] 0.07 | [4] 0.129 | [5] -0.079 | [6] 0.086 | [7] 0.049 | [8] 0.06 | [9] 0.033 | [10] -0.039 | [11] -0.117 | [12] -0.091 | [13] 0.021 | [14] 0.076 | [15] 0.004 | [16] -0.058 | [17] -0.084 | [18] -0.001 | [19] -0.025 | [20] -0.046

LIMS1 isoform 3 (UniProt P48059)
UniProt P48059, sequence (P48059 whole entry, looked up): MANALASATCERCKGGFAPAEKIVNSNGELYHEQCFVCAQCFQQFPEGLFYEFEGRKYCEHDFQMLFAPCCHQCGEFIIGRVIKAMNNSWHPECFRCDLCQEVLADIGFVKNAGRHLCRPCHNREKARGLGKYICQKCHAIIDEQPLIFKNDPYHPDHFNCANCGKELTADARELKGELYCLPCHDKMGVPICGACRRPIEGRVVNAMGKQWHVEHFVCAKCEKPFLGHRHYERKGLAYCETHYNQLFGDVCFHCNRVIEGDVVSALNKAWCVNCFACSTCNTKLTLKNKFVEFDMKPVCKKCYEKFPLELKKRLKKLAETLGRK
inactive: [1] -0.055 | [2] -0.006 | [3] 0.014 | [4] 0.008 | [5] 0.024 | [6] -0.002 | [7] -0.005 | [8] 0.045 | [9] 0.014 | [10] -0.162 | [11] -0.014 | [12] 0.034 | [13] 0.017 | [14] 0.048 | [15] 0.02 | [16] 0.004 | [17] -0.118 | [18] 0.011 | [19] -0.003 | [20] -0.097

MBOAT2 (UniProt Q6ZWT7)
inactive: [1] 0.02 | [2] -0.01 | [3] 0.121 | [4] 0.159 | [5] -0.103 | [6] -0.015 | [7] -0.251 | [8] 0.026 | [9] 0.045 | [10] 0.284 | [11] -0.024 | [12] 0 | [13] 0.079 | [14] 0.002 | [15] -0.025 | [16] 0.156 | [17] -0.073 | [18] -0.003 | [19] 0.034 | [20] 0.064

MARK3 (UniProt P27448)
inactive: [1] -0.003 | [2] 0.036 | [3] -0.001 | [4] 0.038 | [5] 0.042 | [6] 0.005 | [7] -0.114 | [8] -0.237 | [9] -0.015 | [10] -0.228 | [11] -0.071 | [12] -0.119 | [13] -0.188 | [14] -0.158 | [15] 0.113 | [16] 0.038 | [17] 0.129 | [18] 0.006 | [19] 0.003 | [20] -0.02

MAPKAPK3 (UniProt Q16644)
UniProt Q16644, sequence (Q16644 whole entry, looked up): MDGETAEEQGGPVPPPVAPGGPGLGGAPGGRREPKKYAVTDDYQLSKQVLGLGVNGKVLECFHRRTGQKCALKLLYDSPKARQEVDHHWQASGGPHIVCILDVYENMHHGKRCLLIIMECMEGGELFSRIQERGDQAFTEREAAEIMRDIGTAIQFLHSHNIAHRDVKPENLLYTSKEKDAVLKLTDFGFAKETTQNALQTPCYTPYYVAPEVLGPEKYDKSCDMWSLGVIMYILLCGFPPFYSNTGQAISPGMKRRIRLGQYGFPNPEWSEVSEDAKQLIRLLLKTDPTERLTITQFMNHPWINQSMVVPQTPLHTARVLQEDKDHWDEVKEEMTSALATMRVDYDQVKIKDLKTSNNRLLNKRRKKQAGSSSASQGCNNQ
inactive: [1] -0.02 | [2] -0.018 | [3] 0.015 | [4] -0.145 | [5] 0.002 | [6] 0.028 | [7] -0.001 | [8] -0.067 | [9] 0.003 | [10] -0.014 | [11] 0.038 | [12] -0.125 | [13] 0.015 | [14] 0.033 | [15] -0.11 | [16] -0.015 | [17] 0.055 | [18] -0.055 | [19] 0.006 | [20] 0.148

MAP4 (UniProt P27816)
inactive: [1] 0.01 | [2] -0.017 | [3] -0.016 | [4] 0.064 | [5] 0.033 | [6] -0.022 | [7] -0.042 | [8] 0.036 | [9] -0.009 | [10] -0.027 | [11] -0.023 | [12] 0.043 | [13] 0.016 | [14] -0.02 | [15] 0.037 | [16] -0.024 | [17] -0.031 | [18] -0.007 | [19] 0.014 | [20] -0.02

MORC2 (UniProt Q9Y6X9)
inactive: [1] 0.049 | [2] 0.01 | [3] 0.054 | [4] 0.022 | [5] 0.002 | [6] -0.006 | [7] -0.041 | [8] 0.008 | [9] 0.042 | [10] 0.037 | [11] 0.018 | [12] -0.095 | [13] 0 | [14] 0.013 | [15] -0.012 | [16] 0.02 | [17] 0.025 | [18] 0.001 | [19] -0.008 | [20] -0.02

MAPK9 (UniProt P45984)
active: [13] 0.44
inactive: [1] -0.016 | [2] -0.002 | [3] -0.025 | [4] -0.063 | [5] 0.006 | [6] -0.007 | [7] 0.084 | [8] -0.15 | [9] 0.002 | [10] -0.031 | [11] 0.028 | [12] -0.064 | [14] 0.056 | [15] 0.006 | [16] 0.17 | [17] -0.019 | [18] -0.021 | [19] 0.006 | [20] 0.027

KLHL36 (UniProt Q8N4N3)
UniProt Q8N4N3, sequence (Q8N4N3 whole entry, looked up): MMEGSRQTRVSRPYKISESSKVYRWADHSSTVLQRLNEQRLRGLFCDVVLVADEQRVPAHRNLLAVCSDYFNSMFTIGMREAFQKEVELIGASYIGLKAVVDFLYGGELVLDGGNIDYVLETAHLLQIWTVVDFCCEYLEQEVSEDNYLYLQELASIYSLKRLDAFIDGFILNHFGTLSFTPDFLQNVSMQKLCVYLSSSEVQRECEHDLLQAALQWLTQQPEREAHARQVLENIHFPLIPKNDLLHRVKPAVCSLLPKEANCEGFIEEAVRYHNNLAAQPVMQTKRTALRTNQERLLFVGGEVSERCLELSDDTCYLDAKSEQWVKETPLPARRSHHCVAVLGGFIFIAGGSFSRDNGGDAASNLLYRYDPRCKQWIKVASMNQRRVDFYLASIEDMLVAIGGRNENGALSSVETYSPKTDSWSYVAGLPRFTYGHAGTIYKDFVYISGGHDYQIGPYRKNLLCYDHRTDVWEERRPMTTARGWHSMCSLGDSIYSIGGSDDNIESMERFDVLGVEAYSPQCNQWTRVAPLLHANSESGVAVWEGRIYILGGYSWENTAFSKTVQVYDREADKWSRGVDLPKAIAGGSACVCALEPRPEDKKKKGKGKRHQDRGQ
inactive: [1] 0.024 | [2] 0.106 | [3] -0.088 | [4] 0.077 | [5] -0.127 | [6] 0.1 | [7] -0.006 | [8] -0.048 | [9] -0.031 | [10] 0.099 | [11] 0.046 | [12] 0.04 | [13] -0.032 | [14] 0.039 | [15] 0.017 | [16] 0.031 | [17] -0.078 | [18] 0.032 | [19] -0.009 | [20] -0.074

MICU1 isoform 3 (UniProt Q9BPX6)
inactive: [1] -0.055 | [2] -0.004 | [3] 0.094 | [4] 0.002 | [5] -0.005 | [6] 0.091 | [9] 0.006 | [10] 0.044 | [11] 0.092 | [12] -0.065 | [13] 0 | [14] 0.026 | [15] -0.061 | [16] -0.037 | [17] -0.05 | [18] -0.025 | [19] -0.063 | [20] 0.023
active: [7] 0.234 | [8] -0.422

KIF2C (UniProt Q99661)
inactive: [1] 0.01 | [2] 0.004 | [3] 0.008 | [4] -0.058 | [5] -0.023 | [6] 0.016 | [7] 0.006 | [8] -0.015 | [9] -0.015 | [10] 0.02 | [11] 0.011 | [12] -0.18 | [13] -0.006 | [14] 0.018 | [15] 0.002 | [16] 0.004 | [17] 0.096 | [18] -0.006 | [19] 0.001 | [20] -0.014

KIFC1 (UniProt Q9BW19)
UniProt Q9BW19, sequence (Q9BW19 whole entry, looked up): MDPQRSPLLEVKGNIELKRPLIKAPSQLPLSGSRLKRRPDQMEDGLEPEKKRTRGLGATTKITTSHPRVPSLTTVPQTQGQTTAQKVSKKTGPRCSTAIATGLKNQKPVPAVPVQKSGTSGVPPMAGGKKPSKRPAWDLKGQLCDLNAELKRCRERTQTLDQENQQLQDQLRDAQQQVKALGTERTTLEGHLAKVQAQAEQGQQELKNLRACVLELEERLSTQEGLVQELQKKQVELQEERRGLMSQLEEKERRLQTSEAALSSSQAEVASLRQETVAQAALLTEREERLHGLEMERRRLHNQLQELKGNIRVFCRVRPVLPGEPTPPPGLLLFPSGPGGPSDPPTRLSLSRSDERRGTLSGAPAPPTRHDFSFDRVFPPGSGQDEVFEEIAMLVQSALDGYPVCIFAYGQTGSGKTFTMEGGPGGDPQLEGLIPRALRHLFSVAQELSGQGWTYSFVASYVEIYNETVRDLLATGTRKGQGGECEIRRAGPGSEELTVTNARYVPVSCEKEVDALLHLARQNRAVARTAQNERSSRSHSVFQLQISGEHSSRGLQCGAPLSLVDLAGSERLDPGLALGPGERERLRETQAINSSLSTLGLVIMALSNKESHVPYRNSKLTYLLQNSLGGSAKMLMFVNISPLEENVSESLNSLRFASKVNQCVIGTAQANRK
inactive: [1] -0.008 | [2] 0.037 | [3] 0.002 | [4] 0.006 | [5] -0.084 | [6] -0.031 | [7] -0.045 | [8] -0.031 | [9] 0.021 | [10] 0.071 | [11] -0.022 | [12] -0.15 | [13] -0.013 | [14] -0.003 | [15] 0.024 | [16] -0.03 | [17] 0.14 | [18] 0.011 | [19] 0.008 | [20] -0.01

MAP3K4 (UniProt Q9Y6R4)
UniProt Q9Y6R4, sequence (Q9Y6R4 whole entry, looked up): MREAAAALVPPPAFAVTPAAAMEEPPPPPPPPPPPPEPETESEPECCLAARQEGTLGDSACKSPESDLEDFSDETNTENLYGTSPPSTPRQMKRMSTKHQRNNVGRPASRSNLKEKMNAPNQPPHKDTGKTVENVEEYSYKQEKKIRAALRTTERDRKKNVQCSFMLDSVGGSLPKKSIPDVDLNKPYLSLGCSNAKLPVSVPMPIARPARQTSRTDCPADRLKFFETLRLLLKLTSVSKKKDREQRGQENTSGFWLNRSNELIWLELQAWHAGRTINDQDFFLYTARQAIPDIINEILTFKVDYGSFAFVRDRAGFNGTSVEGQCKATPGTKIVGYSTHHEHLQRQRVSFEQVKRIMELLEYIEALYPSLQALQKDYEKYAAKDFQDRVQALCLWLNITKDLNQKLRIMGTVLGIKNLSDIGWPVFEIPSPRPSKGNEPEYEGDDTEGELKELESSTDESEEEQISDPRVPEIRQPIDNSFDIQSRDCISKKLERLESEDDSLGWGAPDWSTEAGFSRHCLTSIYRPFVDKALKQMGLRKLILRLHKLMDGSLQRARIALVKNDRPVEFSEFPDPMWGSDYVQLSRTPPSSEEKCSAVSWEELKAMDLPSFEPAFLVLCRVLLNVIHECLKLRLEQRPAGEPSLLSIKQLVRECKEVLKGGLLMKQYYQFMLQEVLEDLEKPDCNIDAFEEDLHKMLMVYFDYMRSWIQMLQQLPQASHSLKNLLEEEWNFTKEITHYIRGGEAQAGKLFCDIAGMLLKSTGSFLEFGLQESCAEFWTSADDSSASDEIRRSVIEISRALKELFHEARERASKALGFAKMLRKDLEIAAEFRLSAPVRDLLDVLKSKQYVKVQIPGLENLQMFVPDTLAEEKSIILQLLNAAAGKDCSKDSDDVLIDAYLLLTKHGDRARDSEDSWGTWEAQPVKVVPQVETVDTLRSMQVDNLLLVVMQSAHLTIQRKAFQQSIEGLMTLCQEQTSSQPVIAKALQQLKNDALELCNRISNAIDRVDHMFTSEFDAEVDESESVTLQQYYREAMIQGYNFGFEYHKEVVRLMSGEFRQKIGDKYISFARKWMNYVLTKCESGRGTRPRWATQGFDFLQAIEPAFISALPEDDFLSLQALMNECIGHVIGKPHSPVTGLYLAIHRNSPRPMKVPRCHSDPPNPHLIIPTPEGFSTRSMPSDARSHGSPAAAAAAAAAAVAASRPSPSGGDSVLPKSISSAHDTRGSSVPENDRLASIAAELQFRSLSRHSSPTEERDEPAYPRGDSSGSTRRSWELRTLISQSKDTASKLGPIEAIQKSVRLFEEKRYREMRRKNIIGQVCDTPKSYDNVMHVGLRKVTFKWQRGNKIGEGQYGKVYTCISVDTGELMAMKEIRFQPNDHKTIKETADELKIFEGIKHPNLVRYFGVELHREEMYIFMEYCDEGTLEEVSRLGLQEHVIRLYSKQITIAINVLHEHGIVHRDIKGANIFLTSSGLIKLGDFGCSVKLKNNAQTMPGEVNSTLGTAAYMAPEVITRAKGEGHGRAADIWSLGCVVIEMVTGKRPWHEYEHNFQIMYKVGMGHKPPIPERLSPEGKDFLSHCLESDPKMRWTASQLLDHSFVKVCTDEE
inactive: [1] 0.006 | [2] 0.007 | [3] 0.107 | [4] 0.145 | [5] 0.167 | [6] 0.012 | [7] 0.047 | [8] 0.015 | [9] 0.005 | [10] -0.014 | [11] -0.027 | [12] -0.113 | [14] 0.071 | [15] -0.018 | [16] -0.171 | [17] 0.128 | [18] -0.028 | [19] -0.045 | [20] 0.081
active: [13] 0.366
